The supplement of paper PMC6555819

Legend:
Test in all cases: PBM binding z-score (relative to random genomic background probes); higher = stronger binding; sequences stand for … in GC…GCGATTGACAGCGTAGAATGAAGG
[1] = test system: FXR:RXRa (NR concentration 270 nM, RXRa partner concentration 90 nM)
In short: (§1)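 Ligand-free nuclear receptor dimers were bound for 1 h to custom Agilent 4×180K protein-binding microarrays. Detection used antibodies against each partner (one per run). Binding z-scores rest on regression-normalized fluorescence, with random background probes as the reference.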

[2] = test system: LXRa:RXRa (NR concentration 270 nM, RXRa partner concentration 90 nM)
In short: as §1

[3] = test system: LXRa homodimer (NR concentration 270 nM)
In short: as §1

[4] = test system: LXRb:RXRa (NR concentration 270 nM, RXRa partner concentration 90 nM)
In short: as §1

[5] = test system: LXRb homodimer (NR concentration 270 nM)
In short: as §1

[6] = test system: PPARa:RXRa (NR concentration 270 nM, RXRa partner concentration 90 nM)
In short: as §1

[7] = test system: PPARg:RXRa (NR concentration 180 nM, RXRa partner concentration 90 nM)
In short: as §1

[8] = test system: PPARg:RXRa 270nM:90nM, anti-RXR (NR concentration 270 nM, RXRa partner concentration 90 nM)
In short: as §1

[9] = test system: PPARg:RXRa 30nM:10nM, anti-RXR (NR concentration 30 nM, RXRa partner concentration 10 nM)
In short: as §1

[10] = test system: PPARg:RXRa 90nM:30nM, anti-RXR (NR concentration 90 nM, RXRa partner concentration 30 nM)
In short: as §1

[11] = test system: PPARg:RXRa DBDmut IVT, anti-RXR (DBD mutation: RXRa K156A/R161A, NR concentration 270 nM, RXRa partner concentration 90 nM)
In short: as §1

[12] = test system: PPARg:RXRa IVT, anti-PPARg (NR concentration 270 nM, RXRa partner concentration 90 nM)
In short: as §1

[13] = test system: PPARg DBDmut:RXRa IVT, anti-PPARg (DBD mutation: PPARg1 K132A/R137A, NR concentration 270 nM, RXRa partner concentration 90 nM)
In short: as §1

[14] = test system: PPARg DBDmut IVT, anti-PPARg (DBD mutation: PPARg1 K132A/R137A, NR concentration 270 nM)
In short: as §1

[15] = test system: PPARg homodimer (NR concentration 180 nM)
In short: as §1

[16] = test system: PXR:RXRa (NR concentration 270 nM, RXRa partner concentration 90 nM)
In short: as §1

[17] = test system: PXR homodimer (NR concentration 270 nM)
In short: as §1

[18] = test system: RARa:RXR (NR concentration 270 nM, RXRa partner concentration 90 nM)
In short: as §1

[19] = test system: RARa homodimer (NR concentration 270 nM)
In short: as §1

[20] = test system: RARb:RXRa (NR concentration 270 nM, RXRa partner concentration 90 nM)
In short: as §1

Sequence	PBM binding z-score [1]	PBM binding z-score [2]	PBM binding z-score [3]	PBM binding z-score [4]	PBM binding z-score [5]	PBM binding z-score [6]	PBM binding z-score [7]	PBM binding z-score [8]	PBM binding z-score [9]	PBM binding z-score [10]	PBM binding z-score [11]	PBM binding z-score [12]	PBM binding z-score [13]	PBM binding z-score [14]	PBM binding z-score [15]	PBM binding z-score [16]	PBM binding z-score [17]	PBM binding z-score [18]	PBM binding z-score [19]	PBM binding z-score [20]
GATACAGAGTCAAGGCCAGAGTACGCGTATTGAT	-0.608	-0.442	-0.531	-0.627	-0.712	-0.293	0.646	-0.0744	-0.0806	-0.0588	-0.108	-0.0303	0.127	-0.418	-0.301	-0.285	-0.253	-0.181	-1.07	0.288
ACTTACGGGTCGACGAGGTTATAGCACGCGTATA	1.82	1.97	0.124	1.94	0.314	2.97	1.52	1.22	0.608	0.729	0.585	1.14	0.084	0.394	0.944	2.68	0.798	2.75	-0.198	1.82
AGTCAAAGTTCACTAGGTAACGGAAGATTCAGCT	4.46	5.19	2.4	3.15	1.03	4.82	6.78	6.56	3.1	5.71	2.88	4.85	0.928	0.734	2.34	4.05	2.12	3.09	1.02	4.71
TGAATGAGGTTATAAGATCAGGGTACGTTGCAAA	1.46	1.39	0.0526	1.44	0.315	2.72	1.53	1.96	0.789	1.23	0.889	1.69	1.22	0.612	0.135	1.17	0.33	1.74	0.229	1.27
CATACAGGGTCAGCTAGGACAGAGTAGGGACGGC	4.48	2.8	-0.0468	2.29	0.178	4.13	3.16	2.87	0.481	1.76	1.2	2.23	0.778	0.0196	0.881	2.07	0.128	3	0.439	4.04
TAGCCTAGGTCTTGGGCCAGTATACCACGCGAAC	-0.302	-0.359	-0.58	-0.334	-0.384	-0.242	0.0651	-0.286	-0.619	-0.51	-0.718	-0.4	-0.0485	-0.703	-0.0751	-0.448	-0.379	-0.298	-0.982	0.162
GCTGCTTGGTCAGGTTGGTCAGCTAACGGGTACG	-0.11	-0.383	-0.554	-0.457	-0.187	-0.407	-0.682	-0.648	-0.905	-1.09	-0.165	0.0885	-0.778	-0.893	-0.123	-0.298	-0.597	-0.108	-0.538	0.63
